# D1 potentiator: human D1 dopamine receptor positive modulation; P21728; HEK293 TREx D1 cells, calcium flux, dopamine EC20 potentiation; potentiation, % at 10 µM; actives 0.036% (n = 360,000); in the data active = potentiation above about 30%; note: 0% is about no effect
# Target sequence (P21728 whole entry, looked up): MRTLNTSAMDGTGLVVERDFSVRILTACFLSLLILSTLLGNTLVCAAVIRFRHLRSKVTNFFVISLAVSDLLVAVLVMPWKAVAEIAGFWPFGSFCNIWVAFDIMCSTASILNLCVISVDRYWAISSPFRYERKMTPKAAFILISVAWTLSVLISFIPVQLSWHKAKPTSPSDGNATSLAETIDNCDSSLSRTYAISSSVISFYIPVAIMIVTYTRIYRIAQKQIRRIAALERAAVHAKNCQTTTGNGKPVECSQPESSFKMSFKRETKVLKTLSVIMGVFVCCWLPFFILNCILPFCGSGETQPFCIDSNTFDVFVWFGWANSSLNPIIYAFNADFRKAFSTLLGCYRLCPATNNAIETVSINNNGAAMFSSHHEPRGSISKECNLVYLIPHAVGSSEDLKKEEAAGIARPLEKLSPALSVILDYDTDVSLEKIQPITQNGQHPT
# TRHR enhancer: allosterically enhances the human TRH receptor; TRHR cells, fluo-8 calcium fluorescence, EC20 TRH enhancement; enhancement, % at 2 µM; actives 0.66% (n = 360,000); AID 493056; in the data active = enhancement above about 30%; note: 0% is about no effect
#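 Enhancer read-out: after compound pinning and an initial kinetic agonist-mode read, an EC20 of TRH (10 nM final) was injected and fluo-8 calcium signal (Ex 480/Em 530) followed at 1 s/cycle for 100 cycles in TRHR-expressing cells.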
# D1 antag: blocks dopamine activation of the human D1 receptor | P21728 | HEK293 TREx D1 cells, calcium flux, dopamine EC80; hits give low values | activity change, negative = inhibition, % at 10 µM | actives 3.2% (n = 360,000) | AID 504652; in the data active = activity change below about -30%; note: % is set by controls: 0 for no effect and ±100 for the full control effect
#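 Tetracycline-induced HEK293 Trex D1 cells, force-coupled to calcium, dye-loaded; compounds added and read 180 s, then EC80 dopamine added and calcium flux tracked kinetically another 180 s.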
# TRHR ag: activates the human TRH receptor. activation, % at 2 µM. P34981. actives 0.18% (n = 360,000). TRHR cells, calcium flux fluo-8, FDSS agonist mode; note: 0% is about no effect
#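 TRHR-expressing cells loaded with fluo-8 calcium dye; 23 nL library compound pin-transferred, kinetic FDSS fluorescence (Ex 480/Em 530) recorded about 180 s for agonist-induced calcium release, before a 10 nM TRH EC20 addition for potentiator mode.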
# D1 ag: human D1 receptor agonism | P21728 | HEK293 T-REx D1 cells, calcium flux, agonist mode | activation, % at 2 µM | actives 1% (n = 360,000); note: 0% is about no effect
#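 Agonism was scored from calcium flux recorded over 180 s (1 read/s) after pintool compound addition, following a 10-cycle baseline. Cells were inducible force-coupled HEK293 TREx D1, plated overnight at 30 C and loaded with no-wash calcium dye.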
# The depositor's hits bear a star; / = not tested or not shown; ! = not confirmed by another sample. Rows were chosen to be rich in hits. Some 4.7% of all compounds tested hit in one or more screens of this group. Cut-off read from the data, not from the text of the source, unless noted: active = activation above about 30%; inactive = the rest.
SMILES,D1 potentiator,TRHR enhancer,D1 antag,TRHR ag,D1 ag
Cc1ccc(N(C)C(CNS(=O)(=O)c2ccccc2)c2ccccc2)cc1 (configuration not stated),-1,2,-48*,0,3
CN(CC(=O)NCc1ccc(F)cc1)CC(=O)Nc1ccc(Cl)c(C(F)(F)F)c1,1,2,-33*,1,24
CC(=O)Nc1ccc(NS(=O)(=O)c2c(C)nc3sccn3c2=O)cc1,-4,2,-4,0,1
CC1CN(c2ccc([N+](=O)[O-])c(NCCOc3ccc(Cl)cc3)c2)CC(C)N1 (configuration not stated),-5,3,-9,2,39*
Cc1n[nH]c(C)c1N1C(=O)c2cccc3c(N4CCCCCC4)ccc(c23)C1=O,4,6,0,126*,281*
NC(=O)COc1ccc(=O)n(-c2ccccc2)n1,/,-3,-42*,1,3
Cc1cc2cc(C(c3nnnn3C3CCCC3)N(Cc3cccnc3)Cc3ccco3)c(=O)[nH]c2cc1C (configuration not stated),0,-8,-39*,0,3
Cc1cc(CN2CCN(c3ccccc3F)CC2)cs1,-8,-1,-58*,0,0
COc1ccccc1N1CCN(Cc2ccco2)CC1,-2,0,4,0,3
CCC(Sc1nc2ccncc2[nH]1)C(=O)Nc1cc(Cl)ccc1C (configuration not stated),-5,4,-44*!,0,6
Cc1cc(=O)n(Cc2cccc(Br)c2)c2c1c(C)nn2-c1ccccc1,-6,-4,-79*,1,14
CCOC(=O)c1c(C)c(-c2ccccc2)n(CC(=O)NCCc2ccc(C)cc2)c1C,-4,0,-3,0,0
CC(C)NC(=O)CNc1ccc(C(F)(F)F)cc1[N+](=O)[O-],-14,0,-30*,0,2
O=C(COc1ccccc1[N+](=O)[O-])N1CCN(S(=O)(=O)c2ccccc2)CC1,-11,3,-95*,0,2
COc1ccc(OC)c(N(C)S(=O)(=O)c2ccc3c(c2)NC(=O)CC(=O)N3)c1,-5,21,14,1,0
N#CC1CC(c2ccccc2)Nc2cc(Cl)ccc2N1 (configuration not stated),-5,13,-90*,0,18
Cc1ccccc1NC(=O)N1CCC(CN2CCCC2)CC1,1,-6,3,0,-2
O=C(CCS(=O)(=O)c1nc(-c2ccc3c(c2)OCO3)cc(C(F)(F)F)n1)Nc1ccccc1C(F)(F)F,0,-1,-11,0,5
CC(=O)Nc1ccccc1OCc1cc(=O)n2c3c(sc2n1)CCCC3,-5,2,-14,-2,0
Cc1ccc(CCNC(=O)C23CN(Cc4ccccc4)CC2C(c2cccc([N+](=O)[O-])c2)=NO3)cc1 (configuration not stated),1,34*,-10,0,0
Nc1c(-c2nc(-c3ccccc3Cl)no2)nnn1-c1ccccc1F,-3,7,-16,1,2
COCCNc1cc(N2CCN(C3CCCCC3)CC2)c2noc3c2c1C(=O)c1ccccc1-3,0,-2,17,0,1
CCOc1ccc(CCNC(=O)c2cn(CC)c3ccc(S(=O)(=O)N4CCCCCC4)cc3c2=O)cc1OCC,7,-8,20,1,2
CC(=O)c1ccc(OC(=O)C2c3ccccc3Oc3ccccc32)cc1,4,-9,-4,1,6
Cc1cc(Oc2c(C(F)(F)F)oc3c(CN4CCC(C)CC4)c(O)ccc3c2=O)cc(C)c1Cl,-4,10,-7,0,-1
SMILES,D1 potentiator,TRHR enhancer,D1 antag,TRHR ag,D1 ag
O=C(c1ccc(-c2ccccc2)cc1)c1ccccc1C(=O)N1CCOCC1,-4,4,14,0,2
COC(=O)c1cc(S(=O)(=O)NCc2cccc(OC)c2)cn1C,-4,10,-19,0,3
COc1ccc(NC(=O)N(C2CCCCC2)C(C)c2cccnc2)c(OC)c1 (configuration not stated),-3,-8,-7,0,3
NC(=O)c1ccccc1NC(=O)c1ccccc1Cl,-5,-2,-7,-1,0
Cc1ccc(NC(=O)C2CCN(C(=O)OC(C)(C)C)CC2)cc1S(=O)(=O)N1CCCCC1,1,-1,-38*,0,0
N#CCCN(C(=O)COC(=O)c1ccc(S(=O)(=O)N2CCCC2)cc1)c1cccc(Cl)c1,-2,-4,-6,1,31*
Cn1c(C(=O)NCCCN2CCN(c3ccccc3F)CC2)cc2c(=O)[nH]c3ccccc3c21,-8,-1,-40*,0,1
C/C(=N\NC(=O)Cc1cccn1C)c1ccc2ccccc2c1,-8,6,-36*,0,2
O=C(Cn1c(=O)n(-c2ccc(F)cc2)c(=O)c2sccc21)NC1CCCCC1,-3,-1,-61*,0,1
CCN(CC)CCn1c(SCC(=O)Nc2ccc3c(c2)CCC3)nc2ccccc2c1=O,-4,-4,-32*,0,2
COc1ccc(C2CCCN2C(=S)Nc2cccc(C)c2)cc1OC (configuration not stated),3,2,-59*,-1,3
COc1ccccc1Cn1c(=S)[nH]c2cc(C(=O)NCc3cccnc3)ccc2c1=O,-3,-5,-31*,0,5
CCSc1nnc(NC(=O)C2C3CCC(C3)C2C(=O)O)s1 (configuration not stated),8,9,-3,0,1
Cc1ccccc1-c1noc(-c2ccc(NC3CCCC3)c([N+](=O)[O-])c2)n1,-3,-2,3,0,1
Cc1oc(-c2ccc(Cl)cc2)nc1CSc1nnc(C)n2c1cc1sccc12,-6,6,-9,1,1
CN(Cc1ccccc1)C(=O)C(C(=O)c1ccc(F)cc1)n1cc(Cl)ccc1=O (configuration not stated),-1,-6,-24,0,1
O=c1c2ccccc2[nH]c(=S)n1CCN1CCCCC1,-13,-3,9,0,0
CCOc1ccc(CN(C)c2ccc(S(=O)(=O)N3CCN(C)CC3)cc2[N+](=O)[O-])cc1OC,-6,-8,-45*,3,27
C=C(C)c1cccc(C(C)(C)NC(=O)N2CCC(C)CC2)c1,-9,-9,-43*,0,0
COc1ccc(Cl)cc1NC(=O)NCC1CCN(Cc2cc(C)ccc2C)CC1,-9,1,-31*,1,30
Cc1ccc(NC(=O)CN(CCc2ccccc2)S(=O)(=O)c2ccccc2)c(C)c1,-2,-11,-12,1,6
COC(=O)c1ccccc1NC(=O)Cc1noc2ccc(C)cc12,-4,10,-21,0,-1
COc1cc(OC)c(NC(=O)C(CC(C)C)N2Cc3ccccc3C2=O)cc1Cl (configuration not stated),0,13,6,2,-1
CC(C)(C)OC(=O)N1CCC(c2c(C(=O)N3CCN(c4ccccn4)CC3)cnn2-c2cccc(F)c2)CC1,-1,-11,1,-1,0
COC(=O)c1ccc(NC(=O)c2c(NCc3cccc(F)c3)sc3c2CCCC3)cc1,1,0,-2,0,0

# Compound activity deposited in PubChem BioAssay by National Center for Advancing Translational Sciences (NCATS).
